{"source": "PubChem BioAssay (NCATS)", "note": "Records with an inconclusive call do not appear. Unmarked numbers belong to inactive results. Calls of active or inactive are those of the source. Calls follow the shape of the dose curve; as a rule, active = well fitted activation curve with a large enough effect; inconclusive = small, poorly fitted or top-dose-only effect; inactive = no such curve, though single readings can be large or run the other way. Potency is read from the fitted curve at half-maximal effect."}
{"target": "Cellular tumor antigen p53 (Homo sapiens) (UniProt P04637)", "sequence (P04637 whole entry, looked up)": "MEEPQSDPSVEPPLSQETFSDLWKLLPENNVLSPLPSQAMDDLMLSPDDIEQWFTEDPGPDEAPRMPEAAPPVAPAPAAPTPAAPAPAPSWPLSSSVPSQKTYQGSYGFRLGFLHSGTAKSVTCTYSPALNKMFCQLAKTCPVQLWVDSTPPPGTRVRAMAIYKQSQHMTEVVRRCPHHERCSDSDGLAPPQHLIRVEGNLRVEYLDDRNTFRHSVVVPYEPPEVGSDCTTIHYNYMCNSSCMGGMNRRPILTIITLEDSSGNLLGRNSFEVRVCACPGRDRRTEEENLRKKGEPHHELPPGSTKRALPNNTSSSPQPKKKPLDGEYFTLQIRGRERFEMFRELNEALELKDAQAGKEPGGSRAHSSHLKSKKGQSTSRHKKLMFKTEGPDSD", "test": "Primary qHTS for small molecule compounds that upregulate eGFP-tagged delta133p53alpha (in N-terminal) cells. (AID 2060322); also: nearly all actives have a fitted effect of over 75% in size;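 as to activation: series mostly up to about 56 µM; 0% = DMSO vehicle and 100% = reference activator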", "details": "NCI-H358 eGFP-delta133p53alpha fluorescence, 24 h; activation: hits give high values", "how_it_was_run": "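NCI-H358 cells pre-induced 24 h with 10 ng/ml doxycycline to express N-terminal eGFP-delta133p53alpha, then dosed 24 h at 37C without doxycycline; fixed, Hoechst-stained, GFP intensity by laser scanning cytometry, normalized to DMSO (0%) and 57.5 uM 5-azacytidine (100%).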", "units": {"activation": "%"}}
{"smiles": "Cc1c(C(=O)NCCCO)cnn1-c1nc(-c2cccc(C(F)(F)F)c2)cs1", "Potency": "9.53 µM (active)"}
{"smiles": "C[C@@H]1CCC2C(C)(C)[C@H](O)CC[C@]2(C)[C@@]12Cc1c(O)cc3c(c1O2)CN(CCO)C3=O", "note": "(some centres not stated)", "activation": 11.5}
{"smiles": "CC1=CC(=O)[C@]2(O[C@@H]3O[C@@H](C)[C@H](O)[C@@H](O)[C@H]3O)C=CO[C@@H](O[C@@H]3O[C@H](CO)[C@@H](O)[C@H](O)[C@H]3O)[C@H]12", "activation": -18.3}
{"smiles": "CC(CCO)CCC1C2(C)CCCC(C)(C)C2CC[C@@]1(C)O", "note": "(some centres not stated)", "activation": 18.3}
{"smiles": "CC(O)/C=C/C1(O)C(C)C(O[C@@H]2O[C@H](CO)[C@@H](O)[C@H](O)[C@H]2O)C(O)CC1(C)C", "note": "(some centres not stated)", "activation": -10.7}
{"smiles": "CC1=C(C(=O)OCc2ccccc2)C(c2ccc(-c3ccccc3)cc2)NC(=O)N1CCCCCC(=O)O", "note": "(configuration not stated)", "activation": 12.3}
{"smiles": "O=C(NC[C@H]1CN(c2ccc(N3CCOCC3=O)cc2)C(=O)O1)c1ccc(Cl)s1", "activation": 5.25}
{"smiles": "C=C(C)[C@@H]1CC[C@]2(CO)CC[C@]3(C)[C@H](CC[C@@H]4[C@@]5(C)CC[C@H](O)C(C)(C)[C@@H]5CC[C@]43C)[C@@H]12", "Potency": "10.4 µM (active)"}
{"smiles": "O=C(Nc1ccc(Cl)cc1)C1CCCN(C(=O)c2cccc(-c3ccco3)c2)C1", "note": "(configuration not stated)", "activation": -4.77}
{"smiles": "C[C@H]1[C@H](C)CC[C@]2(C(=O)O)CC[C@]3(C)C(=CCC4[C@@]5(C)C[C@@H](O)[C@H](O)C(C)(C)C5CC[C@]43C)[C@H]12", "note": "(some centres not stated)", "activation": -9.16}
{"smiles": "Cc1cc(O)c(C(C)C)cc1O[C@@H]1O[C@H](CO)[C@@H](O)[C@H](O)[C@H]1O", "activation": -17.6}
{"smiles": "Nc1c(S(=O)(=O)c2ccccc2)c2nc3ccccc3nc2n1-c1ccc(F)cc1", "activation": -10.3}
{"smiles": "C=C1C(O)CC2C(C(=O)O)=COC(O[C@@H]3O[C@H](COC(=O)/C=C/c4ccc(O)cc4)[C@@H](O)[C@H](O)[C@H]3O)C12", "note": "(some centres not stated)", "activation": -6.87}
{"smiles": "C[C@]1(OC(=O)/C=C/c2ccc(O)cc2)C[C@@H](O)[C@]2(O)C=CO[C@@H](O[C@@H]3O[C@H](CO)[C@@H](O)[C@H](O)[C@H]3O)C12", "note": "(some centres not stated)", "activation": 3.57}
{"smiles": "C[C@H]1CC[C@@H]2N(C1)C[C@@H]1[C@H]([C@@H](O)[C@H](O)[C@]3(O)[C@H]1C[C@@]14OC5(O)[C@@H](C[C@@H](O)[C@@H]31)[C@]4(C)CC[C@@H]5O)[C@]2(C)O", "activation": 0}
{"smiles": "C/C=C/C=C/C(=O)O[C@@H]1C=C2COC(=O)[C@]2(O)[C@@]2(C)CCCC(C)(C)[C@H]12", "activation": -3.82}
{"smiles": "C[C@@H]1C(=O)OC[C@H]2C(C(=O)O)=C[C@@H]3CC(C)(C)C[C@]312", "activation": -6.87}
{"smiles": "CCC(C)/C=C(C)/C=C/C1=CC2=CC(=O)C3(C)OC(C)(O)C(C(=O)OC)C3C2=CO1", "note": "(configuration not stated)", "Potency": "13.1 µM (active)"}
{"smiles": "CC(C)CC(=O)NCCn1cc(C(=O)O)c(=O)cc1C(O)c1ccccc1", "note": "(configuration not stated)", "activation": -1.53}
{"smiles": "CCOc1ccc(S(=O)(=O)n2c(C)nc3ccccc32)cc1", "activation": -4.33}
{"smiles": "CC1(C)CCC2(C(=O)OC3OC(COC4OC(CO)C(O)C(O)C4O)C(O)C(O)C3O)CCC3(C)C(=CCC4C5(C)CCC(OC6OCC(O)C(O)C6O)C(C)(C)C5CCC43C)C2C1O", "note": "(configuration not stated)", "activation": -11.5}
{"smiles": "C=C1C2=CC(O)C(C)C1(C)CC/C(C)=C/CCC1(C)OC1C2=O", "note": "(configuration not stated)", "activation": 0.763}
{"smiles": "CC1CCC2(C)C(CC(O)C(O)C23CO3)C1(C)CCC1=CC(=O)OC1O", "note": "(configuration not stated)", "activation": -12.2}
{"smiles": "C[C@@H]1O[C@@H](O[C@H]2[C@H](OC(=O)[C@]34CCC(C)(C)C[C@H]3C3=CCC5[C@@]6(C)C[C@H](O)[C@H](O[C@@H]7O[C@H](CO)[C@@H](O)[C@H](O)[C@H]7O)[C@@](C)(CO)C6[C@H](O)C[C@@]5(C)[C@]3(C)CC4)OC[C@H](O)[C@@H]2O)[C@H](O)[C@H](O)[C@H]1O[C@@H]1OC[C@@H](O)[C@H](O[C@@H]2OC[C@](O)(CO)[C@H]2O)[C@H]1O", "note": "(some centres not stated)", "activation": 5.36}
{"smiles": "OCC1=CC[C@@H]2C=CO[C@@H](O[C@@H]3O[C@H](CO)[C@@H](O)[C@H](O)[C@H]3O)[C@H]12", "activation": -9.92}
{"smiles": "COc1ccc(/C=C/C(N)=O)cc1OC", "activation": 2.68}
{"smiles": "C#CCCCn1cc(-c2cccc3c2N[C@H](C)CC(=O)N3)cn1", "activation": 8.93}
